Assay outcomes as filed in PubChem.
A selection: hits, their analogues and other compounds. The true share with any hit is near 2%.
NPR2 activator: human GC-B receptor activators, primary screen, HEK293 GC-B cells, cGMP TR-FRET, EC30 CNP; AID 1920062, 2024; 0.11% of 370,000 active; activation, % at 10 µM; Atrial natriuretic peptide receptor 2 (Homo sapiens), P20594; 0% at EC30 CNP, 100% saturating CNP;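 active means activation at 10 µM reaching about 35% in either raw or pattern-adjusted values, limit read from the data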
A3A deaminase: APOBEC3A ssDNA deaminase inhibitors, primary screen, selectivity assay for APOBEC3G inhibitor project, biochemical, FAM/TAMRA oligo cleavage fluorescence. DNA dC->dU-editing enzyme APOBEC-3A (Homo sapiens), P31941. recombinant A3A, FAM/TAMRA ssDNA deamination fluorescence. inhibition, % at 20 µM. 0.41% of 330,000 active. AID 493011, 2011;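 active means at least 40% inhibition at 20 µM here, with at most 30% in a related deaminase screen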;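 further: plate controls were A3A with DMSO for no effect and wells lacking A3A enzyme for full effect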
Neddyl block: inhibitors of cullin neddylation, primary screen, biochemical, TR-FRET, uHTS, NAE and Ubc12; NEDD8-conjugating enzyme Ubc12 (Homo sapiens) + NEDD8-activating enzyme E1 regulatory …; inhibition, % at 25 µM; 0.58% of 360,000 active; in the data active means inhibition above about 36%
APOBEC3G inh: APOBEC3G DNA deaminase inhibitors, primary screen, biochemical, fluorescence, single-stranded DNA substrate, uHTS | DNA dC->dU-editing enzyme APOBEC-3G (Homo sapiens), Q9HC16 | recombinant A3G, ssDNA deamination FAM/TAMRA fluorescence | inhibition, % at 20 µM | 0.28% of 330,000 active | AID 493012, 2011;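 active means inhibition of at least 40% at 20 µM, with no more than 30% in the related APOBEC3A deaminase screen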;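 further: plate controls were DMSO wells with A3G for no effect and wells lacking A3G enzyme for full effect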
GC-A act: GC-A stimulated cGMP production enhancers – HEK293 GC-A cells, cGMP TR-FRET, EC30 ANP, primary screen; AID 1671463, 2021; 0.14% of 370,000 active; 0% at EC30 ANP, 100% saturating ANP; Atrial natriuretic peptide receptor 1 (Homo sapiens), P16066; activation, % at 10 µM; in the data active means activation above about 40%
Target sequence (P16066 whole entry, looked up): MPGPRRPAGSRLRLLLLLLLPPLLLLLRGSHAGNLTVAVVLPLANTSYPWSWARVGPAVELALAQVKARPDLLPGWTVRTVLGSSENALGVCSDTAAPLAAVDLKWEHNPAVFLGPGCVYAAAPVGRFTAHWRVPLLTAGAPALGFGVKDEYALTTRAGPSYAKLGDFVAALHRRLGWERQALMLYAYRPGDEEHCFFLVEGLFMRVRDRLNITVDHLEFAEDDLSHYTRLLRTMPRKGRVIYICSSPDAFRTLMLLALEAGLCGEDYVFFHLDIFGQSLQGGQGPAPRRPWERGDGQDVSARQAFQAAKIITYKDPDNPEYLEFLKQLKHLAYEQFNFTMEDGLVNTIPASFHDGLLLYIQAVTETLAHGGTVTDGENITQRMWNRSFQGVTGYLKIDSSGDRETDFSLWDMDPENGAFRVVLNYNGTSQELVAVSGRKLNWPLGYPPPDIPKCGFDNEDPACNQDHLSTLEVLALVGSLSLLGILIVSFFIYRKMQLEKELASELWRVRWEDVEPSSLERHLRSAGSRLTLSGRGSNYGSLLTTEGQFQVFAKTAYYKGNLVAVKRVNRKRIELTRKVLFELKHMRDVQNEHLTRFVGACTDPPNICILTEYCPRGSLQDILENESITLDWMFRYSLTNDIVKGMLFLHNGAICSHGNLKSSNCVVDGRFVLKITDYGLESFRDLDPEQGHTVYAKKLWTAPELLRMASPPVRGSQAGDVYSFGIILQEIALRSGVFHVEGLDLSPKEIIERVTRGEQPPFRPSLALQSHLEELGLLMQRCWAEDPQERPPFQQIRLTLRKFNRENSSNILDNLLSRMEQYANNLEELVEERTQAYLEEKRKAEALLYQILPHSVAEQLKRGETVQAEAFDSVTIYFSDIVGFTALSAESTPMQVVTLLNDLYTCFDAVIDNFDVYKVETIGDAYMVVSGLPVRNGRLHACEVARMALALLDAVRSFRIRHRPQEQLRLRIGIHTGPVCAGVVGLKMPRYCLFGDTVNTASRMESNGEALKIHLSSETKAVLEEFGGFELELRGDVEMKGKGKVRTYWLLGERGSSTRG
PfG6PD inh: PfG6PD enzyme inhibitors, primary screen, biochemical, fluorescence intensity, uHTS; glucose-6-phosphate dehydrogenase-6-phosphogluconolactonase (Plasmodium falciparum 3D7); PfGluPho enzyme, NADPH resazurin-diaphorase fluorescence; inhibition, % at 20 µM; 0.78% of 350,000 active;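 active means inhibition reaching at least a set limit at 20 µM in the primary screen, cut at about 59% in these data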;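 further: 0% = DMSO wells with substrate and 100% = DMSO wells lacking glucose-6-phosphate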
APOBEC3G confirm: APOBEC3G deaminase inhibitor retest, confirmation, biochemical, fluorescence, single-stranded DNA substrate, single concentration | shares compounds with APOBEC3G inh | recombinant A3G ssDNA deaminase, UDG/FAM-TAMRA fluorescence | inhibition, % at 20 µM | 72% of 890 active | AID 493152, 2011;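 active means inhibition reaching a set limit in any replicate at 20 µM, the limit being 80% of the first screen's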
UDG ctr A3G: E. coli UDG inhibitors, confirmation, counter-screen for APOBEC3G inhibitor project, biochemical, single concentration, fluorescence, FAM/TAMRA oligo; shares compounds with APOBEC3G inh; UDG counterscreen; inhibition, % at 20 µM; 710 tested, under 10 active; AID 504715, 2011;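 active means compounds giving 40% or more inhibition at 20 µM in any one of the three replicates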;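 further: plate controls were DMSO wells with UDG and oligo for no effect and DMSO wells lacking both for full effect; inhibitors lower the FAM signal released by uracil excision and alkaline cleavage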
* = called active by the depositor; x = no result given.

SMILES	NPR2 activator	A3A deaminase	Neddyl block	APOBEC3G inh	GC-A act	PfG6PD inh	APOBEC3G confirm	UDG ctr A3G
CCCC(C)c1nnc(NC(=O)c2cc(C(=O)OC)cc([N+](=O)[O-])c2)s1 (configuration not stated)	5.7	9.5	-28.0	60.2*	4.7	49.9	72.7*	1.4
O=C(COC(=O)c1ccc([N+](=O)[O-])cc1Cl)Nc1cccnc1Cl	-3.5	1.8	-26.0	-2.1	2.3	-3.5	x	x
COc1ccc(C(c2ccc(OC)cc2)N2CCN(C(=O)c3noc(C)c3[N+](=O)[O-])CC2)cc1	-0.1	x	x	x	-3.5	x	x	x
Cc1cc(NC(=O)Nc2ccccc2)n(C(C)(C)C)n1	-0.8	6.2	3.9	60.5*	3.5	-5.9	0.3	x
Cc1cc(-c2n[nH]c(=S)n2/N=C/c2sccc2C)n[nH]1	-10.2	-3.7	4.6	57.4*	-1.3	45.0	85.7*	16.9
CCN1CCN(c2nc(-c3ccccc3Cl)nc3ccccc23)CC1	3.3	-4.9	0.8	43.9*	-4.3	8.0	-1.3	-3.9
C[C@H](O)[C@@H]1C(=O)N2CCc3c([nH]c4cccc(-c5ccccc5)c34)[C@@H]2C[C@@H]1N(C)C(=O)c1ccco1	0.8	x	x	x	-4.7	x	x	x
CCn1c(/C=C/c2ccccc2)nc2ccccc21	-7.9	2.5	x	-5.0	-5.0	56.5	x	x
Cc1c(NS(=O)(=O)c2cccs2)cccc1-c1nc2cccnc2s1	-1.3	0.8	11.3	-3.2	-0.9	-11.6	x	x
CCN(CC)S(=O)(=O)c1cc(NC(=O)Cn2ncc(Cl)c(Cl)c2=O)ccc1C	2.0	13.5	-306.9	54.9*	-2.1	8.9	15.7	x
CC(=O)Nc1ccc(S(=O)(=O)NNC(=O)c2cccc(Cl)c2)cc1	2.9	1.9	1.9	75.6*	-1.4	20.1	-3.4	x
Cc1cc(-c2ccco2)c(C#N)c2nc3ccccc3n12	-0.5	19.9	x	53.1*	27.1	9.3	47.3*	x
CC(C)C[C@@H]1COc2cc(Br)ccc2S(=O)(=O)N1Cc1cn(Cc2ccccc2)nn1	3.2	x	x	x	0.3	x	x	x
S=c1[nH]nc(-c2ccccn2)n1/N=C/c1cccc(Cl)c1	-0.5	-5.0	-2.8	43.1*	6.3	29.3	77.2*	-0.9
S=c1[nH]c(-c2ccccc2)cn1/N=C/c1cccnc1	-10.1	-9.1	3.9	50.5*	-7.9	58.2	73.2*	1.6
OCCN1CCN(c2nc(-c3ccccc3O)nc3ccccc23)CC1	-4.5	3.4	-10.3	2.2	3.7	5.0	x	x
Cc1ccsc1/C=N/n1c(-c2ccncc2)n[nH]c1=S	-0.3	-10.7	-13.2	51.7*	-2.7	35.8	75.5*	-3.3
COc1cc(C2Nn3c(nnc3-c3ccccc3OC)S2)ccc1O (configuration not stated)	0.8	-1.5	-4.0	45.0*	1.8	35.0	81.6*	-2.3
Cc1cc(C(C)C)n2c(nc3ccccc32)c1C#N	x	-2.1	x	-9.4	x	x	x	x
CCn1c(-c2ccc3ncccc3c2)n[nH]c1=S	-4.6	-4.8	-1.8	39.6	2.1	16.2	x	x
Cc1ccc(C)c(N(CC(=O)NN=C2CCN(C)CC2)S(=O)(=O)c2ccccc2)c1	-1.5	-0.9	9.8	51.1*	-3.4	6.4	-0.8	5.1
Cc1ccc(C2C3=C(CC(C)(C)CC3=O)NC3=C2C(=O)c2ccccc23)cc1 (configuration not stated)	-0.4	-0.3	-36.2	-5.3	-13.6	36.0	x	x
COc1cc2oc(=O)cc(CN3CCN(C(C)=O)CC3)c2cc1Cl	-1.2	x	-3.5	x	1.5	x	x	x
CC/C(=N/Nc1cccc(C)c1)c1cnnc(SC)n1	32.6	2.7	2.9	46.2*	26.2	21.0	18.6	x
O=C(c1cnn2c(C(F)(F)F)cc(-c3ccc(Br)cc3)nc12)N1CCOCC1	8.5	x	10.0	x	2.1	1.0	x	x
SMILES	NPR2 activator	A3A deaminase	Neddyl block	APOBEC3G inh	GC-A act	PfG6PD inh	APOBEC3G confirm	UDG ctr A3G
S=c1[nH]nc(-c2ccccn2)n1/N=C/c1ccco1	3.0	1.2	-2.6	-2.6	-5.9	12.5	x	x
O=C1/C(=C\c2cccc(O)c2O)SC(=S)N1Cc1ccccc1	6.2	2.4	-17.8	62.1*	3.1	27.0	59.5*	-2.5
COc1cccc(N(C)C(=O)[C@@H](C2CC2)[C@@H](O)c2ccc(Cl)cc2)c1	-13.4	x	x	x	-13.1	x	x	x
Cc1ccc(C(=O)N2CCC(C(=O)NC3CCCC3)CC2)cc1	1.6	-0.1	0.9	69.0*	3.2	-3.5	-4.6	1.4
CCC(=O)n1nc(-c2ccc(Cl)cc2)nc1N	-5.0	-1.5	11.7	46.0*	15.4	13.2	-9.1	-4.0
O=[N+]([O-])c1ccc2c(c1)Cc1cc(F)ccc1-2	-1.1	x	-128.9	x	2.5	-2.0	x	x
Cc1ccc(C(=O)N(C)[C@H]2C[C@H]3c4[nH]c5c(-c6cccc(C)c6)cccc5c4CCN3C[C@H]2[C@H](C)O)cc1	0.6	x	x	x	-1.8	x	x	x
CCOC(=O)N1CCc2c(sc(N)c2C#N)C1	-1.8	0.2	x	49.5*	1.6	40.8	36.5*	x
O=c1c2ccccc2sn1-c1ccc(F)cc1	8.6	1.1	2.4	85.8*	8.2	112.8*	79.8*	-2.3
CN(CC(=O)Nc1n[nH]c(=S)s1)S(=O)(=O)c1cccc2cccnc12	1.7	-4.9	-7.3	75.4*	7.1	49.6	95.1*	7.8
C=CCn1c(-c2ccc3ncccc3c2)n[nH]c1=S	-3.7	1.4	0.6	56.3*	-0.3	21.6	59.7*	-4.0
O=C(O)c1ccc2c3c(ncnc13)-c1ccccc1C2=O	x	1.5	x	60.7*	x	20.2	41.2*	2.1
COc1cc(/C=N/n2c(-c3n[nH]c4c3CCC4)n[nH]c2=S)ccc1O	-2.2	-2.0	11.5	46.6*	-3.1	29.2	57.9*	2.0
CCOC(=O)c1sc(NC(=O)CSc2n[nH]c(-c3ccccc3)n2)c(C#N)c1C	4.0	2.3	-18.2	46.8*	6.1	62.0*	32.3*	-2.3
